Source: PubChem
An excerpt weighted towards active compounds, which were near 4.2% of everything screened.
Mac1 fbg inh = inhibitors of CD11b/CD18 adhesion to fibrinogen, primary screen, K562 cells, luminescence | Integrin beta-2 (Homo sapiens) + Integrin alpha-M (Homo sapiens), P05107+P11215 | ATPlite luminescence; Mn2+ added to activate the integrin | inhibition, % at 10 µM | hit rate 0.54% among 93,000 | AID 1497, 2009;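 active = primary inhibition of 50% or more at 10 µM, then 40% or more on retest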
Cav32 inh = Cav3.2 calcium influx blockers – cell-based, Fluo-4 calcium fluorescence, FDSS, MLSMR library, primary screen | Cav3.2-expressing cells; stronger effect = lower value | B-score at 10 µM | hit rate 4% among 100,000;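 active = single-dose well whose peak fluorescence ratio is a statistical outlier from its plate by either plate-standardised score or position-corrected B-score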
PTK2B oligo ant = antagonists of Pyk2 self-association, primary screen, Q293 cells, FERM NanoBiT luminescence, HTS; Protein-tyrosine kinase 2-beta (Homo sapiens), Q14289; stronger effect = lower value; z-score (the deposit names both 25 µM and 10 µM); hit rate 0.83% among 99,000; AID 1347419, 2020;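 active = Z-score of -3 or lower, scaled per plate to the spread of control and sample wells; inactive = z-score above -3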;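 also: negative z-score means lost luminescence so less FERM oligomerization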
E coli RNAP = E. coli RNAP inhibitors, biochemical; DNA-directed RNA polymerase subunit beta (Escherichia coli (strain K12)), P0A8V2; E. coli RNA polymerase, fluorescence transcription assay; inhibition, %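 (tested at 10 µM)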; hit rate 0.2% among 62,000; AID 559, 2006; in the data active = inhibition above about 20%
CD11b adhes enh = enhancers of CD11b/CD18 adhesion to fibrinogen, primary screen, K562 cells, luminescence | Integrin beta-2 (Homo sapiens) + Integrin alpha-M (Homo sapiens), P05107+P11215 | hit rate 0.07% among 93,000 | activation, % at 10 µM | ATPlite luminescence;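 active = 10 µM primary screen giving 50% or more activity, confirmed by 40% or more on retest at that dose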
A number is an active result; n = inactive; x = not tested or not shown.

SMILES	Mac1 fbg inh	Cav32 inh	PTK2B oligo ant	E coli RNAP	CD11b adhes enh
CC[C@H](C)/C=C(C)/C=C/C1=CC2=CC(=O)[C@]3(C)OC(=O)[C@@H](C(C)=O)[C@@H]3C2=CO1	x	-4	x	x	x
O=C(NCc1ccccc1)c1cccc(COc2ccccc2Cl)c1	n	-6.5	n	x	n
CCOC(=O)C1=C(c2ccccc2)N(C)C(=O)NC1c1ccc(OC(F)F)c(OC)c1 (configuration not stated)	n	-8.6	n	n	n
Cc1ccc(CNC(=O)C(C)OC(=O)c2cccs2)cc1 (configuration not stated)	n	n	n	x	n
Cc1cccc(C)c1NC1=NC(=S)N(c2ccccc2)C12CCOC(C)(C)C2 (configuration not stated)	n	n	n	x	n
COc1ccc(/C=C2\SC(=S)N(Cc3cccnc3)C2=O)cc1C	n	x	x	x	n
Cc1c(-n2cc(C(=O)c3cc(Br)ccc3O)cc(C#N)c2=O)c(=O)n(-c2ccccc2)n1C	n	n	n	x	n
COc1cccc(-c2nn(C)c3sc(C(=O)N4CCN(c5ccccn5)CC4)cc23)c1	n	n	-3.9	n	n
COc1ccc(C2CC(=O)C3=C(C2)Nc2ncnn2C3c2ccccc2C)c(OC)c1 (configuration not stated)	n	n	-3.6	n	n
COc1ccc(C2c3c(ccc4ccccc34)Oc3ncn4nc(CO/N=C/c5ccccc5)nc4c32)cc1 (configuration not stated)	n	-4.6	n	x	n
O=C(Nc1ccccc1)Nc1cc(Cl)cc(Cl)c1	56	n	n	x	n
CCOC(=O)C(=CNc1ccc(C)cc1C)C(=O)OCC	n	n	-3.2	x	n
O=C(Cc1ccccc1)Nc1nc2ccccc2[nH]1	n	n	n	n	n
CNC(=O)CSCc1cnn(-c2ccccc2)c1-n1cccc1	n	n	n	x	n
O=C(CN1C(=O)NC2(CCCCCC2)C1=O)N1CCC(Cc2ccccc2)CC1	x	4.3	n	n	x
C#Cc1ccc([C@@H]2C=C(C(=O)O)O[C@H](OCC)[C@H]2CCCO)cc1	x	n	x	x	x
O=C(NCc1ccccc1)C(=O)NCC1OCCN1S(=O)(=O)c1cccs1 (configuration not stated)	x	n	x	x	x
S=C(NCCSCc1ccc(Cl)c(Cl)c1)Nc1ccccc1	x	n	n	x	x
CCCCOc1ccc(CNC(=O)NS(=O)(=O)c2ccc(OCC)cc2)cc1	n	-7.45	n	x	n
O=C(N/C(=N\O)c1ccccc1)Nc1ccc(Cl)cc1	n	-5	n	n	n
COc1cc(CNCCc2ccc(S(N)(=O)=O)cc2)ccc1OCC(=O)N1CCCCC1	n	x	x	x	n
CC(C)(CNC(=O)/C=C/c1ccc(F)cc1)CNC(=O)/C=C/c1ccc(F)cc1	n	x	x	x	n
N#Cc1nc(-c2cccs2)oc1NCc1ccc2c(c1)OCO2	n	-5.6	n	n	n
O=C(COC(=O)CCC(NC(=O)OCc1ccccc1)C(=O)OCC(=O)Nc1ccccc1)Nc1ccccc1 (configuration not stated)	n	x	x	x	n
CCCCOc1ccc(CNC(=O)NS(=O)(=O)c2ccc(OCC(C)C)cc2)cc1	n	-5.3	n	x	n
SMILES	Mac1 fbg inh	Cav32 inh	PTK2B oligo ant	E coli RNAP	CD11b adhes enh
O=c1nc(Nc2ccccc2)sc2ccc([N+](=O)[O-])cc12	n	x	x	x	n
Cc1ccc(C(=O)NCc2ccco2)cc1S(=O)(=O)Nc1cccc(Cl)c1	n	-6	n	x	n
O=C(Cc1cccs1)N(Cc1ccco1)C1(C(=O)NC2CCCC2)CCCCC1	n	-5.2	n	n	n
COC(=O)c1ccc(C)c(NS(=O)(=O)c2ccc(C)c([N+](=O)[O-])c2)c1	n	-5.5	n	x	n
CCOC(=O)CCc1cnccc1-c1cccc(OC)c1O	x	n	x	x	x
CCC(=O)NC1(C(F)(F)F)C(=O)Nc2c1c(=O)n(C)c(=O)n2C (configuration not stated)	n	2.9	n	n	n
O=C1N/C(=N/Nc2ccccc2)S/C1=C\c1ccccc1	79.2	x	n	x	n
CCOC(=O)Cn1c(=O)sc2ccccc21	n	n	n	n	n
CCOc1cc(C(=S)N2CCOCC2)ccc1OS(=O)(=O)c1ccc(NC(C)=O)cc1	88	n	n	x	n
Oc1ccccc1-c1nnc(COc2ccc(Cl)cc2Cl)o1	n	-5.9	x	n	n
COc1cccc2c1C(=O)c1c(O)c3c(c(O)c1C2=O)C[C@@](O)(C(=O)CO)C[C@@H]3O[C@H]1C[C@H](N)[C@@H](O)[C@H](C)O1	x	-5.6	x	x	x
CCCNC(=O)c1ccccc1NC(=O)c1ccccc1N(C)S(C)(=O)=O	x	n	n	x	x
CC(C)CC(=O)NC(NCC1CCCO1)C(Cl)(Cl)Cl (configuration not stated)	n	n	n	x	n
Cc1ccccc1NC(=O)c1ccc(CN2CCc3ccccc3C2)cc1	n	-6.7	n	x	n
Cc1nc2c(C(=O)NCCc3ccccc3)c[nH]n2c(=O)c1Cl	n	n	n	n	n
Cc1nc2cc(-c3ccccc3)nn2c(C)c1CCC(=O)N1CCN(c2ccccc2)CC1	n	-6	x	x	n
CCCc1cc(C(=O)NNC(=S)NC(C)c2ccccc2)cs1 (configuration not stated)	n	n	n	x	n
COc1ccc(NC(=O)CN(C)S(=O)(=O)c2ccc(Cl)cc2)cc1Cl	x	n	n	x	x
CCc1ccccc1N1C(=O)c2cccc3c(N4CCOCC4)c([N+](=O)[O-])cc(c23)C1=O	x	n	-3	x	x
COc1cccc(N/C(SCc2ccccc2F)=C(/C#N)C(=O)NCc2cccs2)c1	x	x	n	x	x
Cc1ccc(SCCc2ccc(C)nc2)cc1	n	x	x	x	n
Cn1c(CSc2nc3ccccc3s2)nc2ccccc21	n	-4.7	n	n	n
COC(=O)c1nc2n(n1)C(c1cc(OC)ccc1OC)C(C(=O)OC1CCCCC1)=C(C)N2 (configuration not stated)	n	-4.8	n	n	n
c1ccc(CN2c3ccccc3-c3nc4ccccc4n3C2c2ccccn2)cc1 (configuration not stated)	x	-6.6	n	x	x
CN(CC(=O)Nc1ccccn1)S(=O)(=O)c1ccc(Cl)cc1	x	n	n	x	x
SMILES	Mac1 fbg inh	Cav32 inh	PTK2B oligo ant	E coli RNAP	CD11b adhes enh
c1cn(CCCNc2ncnc3sc4c(c23)CCC4)cn1	n	n	n	n	n
CCN(CC)CC(=O)Nc1cc(C)c2c(=O)oc3ccccc3c2n1	x	x	x	n	x
COC(=O)C1=C(C)N(Cc2ccco2)C(=O)N[C@@H]1c1ccco1	x	n	x	x	x
COc1ccccc1OCCCCCc1c(C)n[nH]c1C	62	n	n	n	n
CCn1c(CSCc2ccc(C)cc2)nnc1SCC(=O)N1CCN(c2ccccc2)CC1	n	-5.6	n	x	n
CCCCOc1ccc(C(=O)Nc2ccncc2)cc1	96	n	n	n	n
O=C(COc1ccc(S(=O)(=O)N2CCOCC2)cc1)Nc1ccc(Cl)c(C(F)(F)F)c1	n	-5.46	n	n	n
